{
  "source": "PubChem BioAssay (NCATS)",
  "note": "Results filed as inconclusive are left out. Activity calls are given as the source filed them. Calls come from the whole dose curve.",
  "data": [
    {"molecular_target": "Vitamin D3 receptor (Homo sapiens) (UniProt P11473)", "sequence (P11473 whole entry, looked up)": "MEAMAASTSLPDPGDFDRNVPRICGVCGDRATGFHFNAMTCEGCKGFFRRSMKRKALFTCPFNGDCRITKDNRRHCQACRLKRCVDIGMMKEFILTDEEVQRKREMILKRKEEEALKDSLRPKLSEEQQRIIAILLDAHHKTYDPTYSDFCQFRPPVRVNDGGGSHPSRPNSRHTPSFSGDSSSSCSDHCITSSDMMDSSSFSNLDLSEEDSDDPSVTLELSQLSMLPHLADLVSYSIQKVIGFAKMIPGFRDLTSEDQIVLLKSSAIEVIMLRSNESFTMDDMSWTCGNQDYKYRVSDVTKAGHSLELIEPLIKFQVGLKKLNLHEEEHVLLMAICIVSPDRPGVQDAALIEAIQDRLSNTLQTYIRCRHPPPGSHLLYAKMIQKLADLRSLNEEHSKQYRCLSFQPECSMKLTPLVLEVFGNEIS", "experiment": "qHTS assay for small molecule agonists of vitamin D receptor signaling (AID 588543)", "settings": "HEK293T VDR-UAS-bla, beta-lactamase ratio, 16 h; series mostly up to 76.8 µM; activation: at the top concentration", "from_the_text": "NIH Chemical Genomics Center [NCGC]\nU.S. Environmental Protection Agency [EPA]\nNational Institutes of Environmental Health Sciences [NIEHS]\nNational Toxicology Program [NTP]\nThe Vitamin D receptor (VDR) is a member of nuclear hormone receptor superfamily and it plays a critical role in calcium homeostasis and bone metabolism. It plays a role in inducing cell differentiation, inhibiting cell growth and in thrombogenicity. So, VDR that mediates these effects represents a pharmacological target in prevention and treatment of hyperproliferative malignancies, such as cancer and psoriasis, cardiovascular, immunological, inflammatory and renal diseases etc.\nNCGC Assay Protocol Summary\nUsing a beta-lactamase reporter-gene under control of Vitamin D receptor (VDR) response element, a cell-based assay [GeneBLAzer (VDR -UAS-bla assay developed by Invitrogen] was used to measure VDR ligands signaling. GeneBLAzer VDR -UAS-bla HEK293T cells were used with assay medium containing 2% charcoal-stripped FBS. The assay was performed in clear bottom black Greiner 1536-well plates. 1-alpha,25-Dihydroxy vitaminD3 was used as a positive control in the screen. Library compounds were measured for their ability to stimulate the reporter gene activity. Compounds were screened in a titration series in 1536-well format. The fluorescence intensity (405 nm excitation, 460/530 nm emission) was measured using an EnVision plate reader. Data was normalized relative to 1-alpha,25-Dihydroxy vitaminD3 control (50 nM, 100%) and DMSO only wells (basal, 0%). Concentration-response titration points for each compound were fitted to the Hill equation yielding concentrations of half-maximal stimulation (EC50) and maximal response (efficacy) values.\nqHTS protocol for VDR beta-lactamase assay in agonist mode\n[Step] [Parameter] [Value] [Description]\n1. Reagent; 6 uL; 2000 cells/well\n2. Incubation; 37 C for 5 hrs\n4. Controls (1-alpha,25-Dihydroxy vitaminD3); 23 nL,\n- Final concentrations of 50 nM and 15 nM in two columns\n5. Incubation; 37 C for 16 hrs\n6. Detection reagent; 1 uL of CCF4-dye\n7. Incubation; RT for 2 hrs\n8. Detection; Fluorescence; Envision plate reader", "values": [
      {"smiles": "CC(C#N)CCC#N", "note": "(stereo not given)", "activation": "0.7% (inactive)"},
      {"smiles": "CN(C)C(=O)Cl", "activation": "-0.912% (inactive)"},
      {"smiles": "Clc1ccc(Cl)c(Cl)c1", "outcome": "inactive"},
      {"smiles": "O=C(Cl)OCc1ccccc1", "activation": "-1.18% (inactive)"},
      {"smiles": "CCCCCCCCCCCOC(=O)c1ccccc1C(=O)OCCCCCCCCCCC", "activation": "3.47% (inactive)"},
      {"smiles": "CN(C)N=O", "activation": "0.292% (inactive)"},
      {"smiles": "CC(C)(OOC(C)(C)c1ccccc1)c1ccccc1", "outcome": "inactive"},
      {"smiles": "C=C(C)CCl", "activation": "-0.845% (inactive)"},
      {"smiles": "O=[N+]([O-])c1ccc2c3c(cccc13)CC2", "outcome": "inactive"},
      {"smiles": "Clc1cc(Cl)c(Cl)c(Cl)c1", "activation": "-0.56% (inactive)"},
      {"smiles": "CC[N+](=O)[O-]", "activation": "0.134% (inactive)"},
      {"smiles": "O=C(O)C(Cl)Br", "note": "(stereo not given)", "activation": "-1.15% (inactive)"},
      {"smiles": "O=C(O)CCl", "activation": "5.39% (inactive)"},
      {"smiles": "O=c1ccc(=O)[nH][nH]1", "outcome": "inactive"},
      {"smiles": "[O-][Cl+]O", "activation": "1.19% (inactive)"},
      {"smiles": "[N-]=[N+]=[N-]", "activation": "0.876% (inactive)"},
      {"smiles": "C=C(Cl)CCl", "activation": "-0.884% (inactive)"},
      {"smiles": "CCSC(=O)N1CCCCCC1", "outcome": "inactive"},
      {"smiles": "C=CC=O", "activation": "-3.16% (inactive)"},
      {"smiles": "Nc1ncc([N+](=O)[O-])s1", "activation": "2.14% (inactive)"},
      {"smiles": "CC(C)OS(C)(=O)=O", "activation": "4.43% (inactive)"},
      {"smiles": "O=C(Cl)c1ccccc1F", "activation": "-0.614% (inactive)"},
      {"smiles": "O=C(O)CBr", "activation": "3.26% (inactive)"},
      {"smiles": "Cc1cnc[nH]1", "activation": "-0.208% (inactive)"},
      {"smiles": "CC12CC1(C)C(=O)N(c1cc(Cl)cc(Cl)c1)C2=O", "note": "(stereo not given)", "outcome": "inactive"},
      {"smiles": "C1CC2OC2CC1C1CO1", "note": "(stereo not given)", "outcome": "inactive"},
      {"smiles": "O=[N+]([O-])/C=C/c1ccccc1", "activation": "2.01% (inactive)"},
      {"smiles": "ClC=CCl", "activation": "-0.62% (inactive)"},
      {"smiles": "Brc1ccc(Oc2ccc(Br)cc2Br)c(Br)c1", "activation": "-1.16% (inactive)"},
      {"smiles": "O=[N+]([O-])c1ccc(Cl)cc1", "activation": "0.607% (inactive)"},
      {"smiles": "Nc1ccc([N+](=O)[O-])cc1N", "outcome": "inactive"},
      {"smiles": "CCCCOC(=O)c1ccccc1N", "activation": "1.63% (inactive)"},
      {"smiles": "CCCCNC(=O)n1c(NC(=O)OC)nc2ccccc21", "outcome": "inactive"},
      {"smiles": "COC(C)(C)C", "activation": "0.188% (inactive)"},
      {"smiles": "CC(C)OC(=O)Cc1ccccc1", "activation": "-0.523% (inactive)"},
      {"smiles": "CCC(Cl)[N+](=O)[O-]", "note": "(stereo not given)", "activation": "-0.707% (inactive)"},
      {"smiles": "Nc1ccc([N+](=O)[O-])cc1[N+](=O)[O-]", "activation": "3.47% (inactive)"},
      {"smiles": "CC(C)(C)c1ccccc1O", "outcome": "inactive"},
      {"smiles": "O=[N+]([O-])c1cc(Cl)c(Cl)cc1Cl", "activation": "-2.6% (inactive)"},
      {"smiles": "CC(C)(Cl)[N+](=O)[O-]", "activation": "-1.85% (inactive)"}
    ]}
  ]
}
